# Data reported in the supplement of paper PMC9262897, “Low-cost anti-mycobacterial drug discovery using engineered E. coli” (Nature Communications, 2022).
# Counter-ions that a name gives are not always drawn. ± gives the standard deviation of the averaged measurements.
# Test system: E. coli TESEC Mtb Asd
# Experiment: growth (OD600 after 10 h); higher = more growth (less inhibition)
# Details: arabinose induction (level): High; compound 0.1 mM; raw OD600 reference: median of DMSO wells 0.331, cell-free background 0.041
# Procedure: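 TESEC E. coli strains in which the native enzyme is deleted and replaced by arabinose-inducible Mtb Asd, DapB, CysH or TrpD, each grown in its selective medium. Strains were screened against the Prestwick library at 0.1 mM and 1% DMSO in 384-well format at low and high arabinose induction. Growth is read as OD600 after 10 h in triplicate.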
row,SMILES,growth
1,CC1(C)O[C@@H]2C[C@H]3[C@@H]4C[C@H](F)C5=CC(=O)C=C[C@]5(C)[C@@]4(F)[C@@H](O)C[C@]3(C)[C@]2(C(=O)CO)O1 [Fluocinolone acetonide],0.198 ± 0.02
2,O=C1CC[C@@H](C(=O)N2CSC[C@H]2C(=O)O)N1 [Pidotimod],0.271 ± 0.059
3,Cc1cc(NS(=O)(=O)c2ccc(N)cc2)no1 [Sulfamethoxazole],0.404 ± 0.042
4,"CN(Cc1cnc2nc(N)nc(N)c2n1)c1ccc(C(=O)N[C@@H](CCC(=O)O)C(=O)O)cc1 (racemic) [Amethopterin (R,S)]",0.213 ± 0.024
5,CN(C)CCCN1c2ccccc2CCc2ccc(Cl)cc21 [Clomipramine hydrochloride],0.0467 ± 0.00076
6,CN1CCN2c3ccccc3Cc3ccccc3C2C1 (stereo not drawn) [Mianserine hydrochloride],0.222 ± 0.042
7,CCCN(CCC)C(=O)C(CCC(=O)O)NC(=O)c1ccccc1 (stereo not drawn) [Proglumide],0.318 ± 0.075
8,CCCCOc1ccc(CC(=O)NO)cc1 [Bufexamac],0.33 ± 0.0049
9,CC(C)CC(=O)N[C@H](C(=O)N[C@H](C(=O)N[C@@H](CC(C)C)[C@@H](O)CC(=O)N[C@@H](C)C(=O)N[C@@H](CC(C)C)[C@@H](O)CC(=O)O)C(C)C)C(C)C [Pepstatin A],0.419 ± 0.028
10,CO[C@@]1(NC(=O)C2SC(=C(C(N)=O)C(=O)O)S2)C(=O)N2C(C(=O)O)=C(CSc3nnnn3C)CS[C@@H]21 (stereo partly drawn) [Cefotetan],0.0535 ± 0.0059
11,CC[N+](CC)(CC)CCC(O)(c1ccccc1)C1CCCCC1 (stereo not drawn) [Tridihexethyl chloride],0.349 ± 0.028
12,O=C1c2ccccc2C(=O)C1c1ccccc1 [Phenindione],0.226 ± 0.037
13,CC(C)NC(=N)NC(=N)Nc1ccc(Cl)cc1 [Proguanil hydrochloride],0.216 ± 0.048
14,Cc1[nH]cnc1CN1CCc2c(c3ccccc3n2C)C1=O [Alosetron hydrochloride],0.287 ± 0.076
15,O=c1cc(-c2ccc(O)c(O)c2)oc2cc(O)cc(O)c12 [Luteolin],0.0806 ± 0.023
16,O=C1OC(CN2CCOCC2)CN1/N=C/c1ccc([N+](=O)[O-])o1 (stereo not drawn) [Furaltadone hydrochloride],0.0534 ± 0.0031
17,O=C(c1ccc(OCCN2CCCCC2)cc1)c1c(-c2ccc(O)cc2)sc2cc(O)ccc12 [Raloxifene hydrochloride],0.062 ± 0.0013

row,SMILES,growth
1,CNS(=O)(=O)Cc1ccc2[nH]cc(CCN(C)C)c2c1 [Sumatriptan succinate],0.372 ± 0.026
2,Cc1ccc(C)c(OCCCC(C)(C)C(=O)O)c1 [Gemfibrozil],0.202 ± 0.051
3,O=C(NCC(O)CO)c1c(I)c(C(=O)NCC(O)CO)c(I)c(N(CCO)C(=O)CO)c1I (stereo not drawn) [Ioversol],0.477 ± 0.014
4,CN(C)CCOC(c1ccc(Cl)cc1)c1ccccn1 (stereo not drawn) [Carbinoxamine maleate salt],0.259 ± 0.023
5,C=CCSCC1Nc2cc(Cl)c(S(N)(=O)=O)cc2S(=O)(=O)N1 (stereo not drawn) [Althiazide],0.261 ± 0.052
6,CC(=O)OCC(=O)[C@@]1(O)[C@H](C)C[C@H]2[C@@H]3CCC4=CC(=O)C=C[C@]4(C)[C@@]3(F)[C@@H](O)C[C@@]21C [Dexamethasone acetate],0.226 ± 0.034
7,CC(C)(C)NCC(O)c1ccc(O)c(CO)c1 (stereo not drawn) [Salbutamol],0.318 ± 0.067
8,"CC(C)NCC(O)c1cc(O)cc(O)c1 (stereo not drawn) [Metaproterenol sulfate, orciprenaline sulfate]",0.283 ± 0.046
9,CN(CCOc1ccc(NS(C)(=O)=O)cc1)CCc1ccc(NS(C)(=O)=O)cc1 [Dofetilide],0.213 ± 0.019
10,N=c1nc(N2CCCCC2)cc(N)n1O [Minoxidil],0.371 ± 0.048
11,Clc1ccccc1C(c1ccccc1)(c1ccccc1)n1ccnc1 [Clotrimazole],0.0468 ± 0.00044
12,CC(=O)Oc1ccccc1C(=O)Nc1ncc([N+](=O)[O-])s1 [Nitazoxanide],0.0632 ± 0.0045
13,CCOc1ccccc1OC(c1ccccc1)C1CNCCO1 (stereo not drawn) [Reboxetine mesylate],0.249 ± 0.038
14,NC(=O)c1cc[n+](CC2=C(C(=O)[O-])N3C(=O)[C@@H](NC(=O)[C@@H](c4ccccc4)S(=O)(=O)O)[C@H]3SC2)cc1 [Cefsulodin sodium salt],0.33 ± 0.084
15,CC(C)(C)NC(=O)[C@@H]1C[C@@H]2CCCC[C@@H]2CN1C[C@@H](O)[C@H](Cc1ccccc1)NC(=O)[C@H](CC(N)=O)NC(=O)c1ccc2ccccc2n1 [Saquinavir mesylate],0.0544 ± 0.0037
16,CCCCOC(=O)c1ccc(O)cc1 [Butylparaben],0.174 ± 0.0066
